# Measured values taken from paper PMC4336329 (PLoS ONE, 2015).
# About 14,000 (4.5%) of roughly 310,000 compounds showed an effect of 50% or more. The effect is printed as a negative number. The full list was thinned out, with strong results kept by preference.
# Target: human ether-à-go-go-related gene (hERG) potassium channel (human, UniProt Q12809)
# Assay: primary screen, population patch clamp on CHO cells stably expressing hERG; higher = less effect of the substance
# 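Further: peak tail current of the secondary pulse compared with the same well before compound.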
# human ether-à-go-go-related gene (hERG) potassium channel, sequence (Q12809 whole entry, looked up): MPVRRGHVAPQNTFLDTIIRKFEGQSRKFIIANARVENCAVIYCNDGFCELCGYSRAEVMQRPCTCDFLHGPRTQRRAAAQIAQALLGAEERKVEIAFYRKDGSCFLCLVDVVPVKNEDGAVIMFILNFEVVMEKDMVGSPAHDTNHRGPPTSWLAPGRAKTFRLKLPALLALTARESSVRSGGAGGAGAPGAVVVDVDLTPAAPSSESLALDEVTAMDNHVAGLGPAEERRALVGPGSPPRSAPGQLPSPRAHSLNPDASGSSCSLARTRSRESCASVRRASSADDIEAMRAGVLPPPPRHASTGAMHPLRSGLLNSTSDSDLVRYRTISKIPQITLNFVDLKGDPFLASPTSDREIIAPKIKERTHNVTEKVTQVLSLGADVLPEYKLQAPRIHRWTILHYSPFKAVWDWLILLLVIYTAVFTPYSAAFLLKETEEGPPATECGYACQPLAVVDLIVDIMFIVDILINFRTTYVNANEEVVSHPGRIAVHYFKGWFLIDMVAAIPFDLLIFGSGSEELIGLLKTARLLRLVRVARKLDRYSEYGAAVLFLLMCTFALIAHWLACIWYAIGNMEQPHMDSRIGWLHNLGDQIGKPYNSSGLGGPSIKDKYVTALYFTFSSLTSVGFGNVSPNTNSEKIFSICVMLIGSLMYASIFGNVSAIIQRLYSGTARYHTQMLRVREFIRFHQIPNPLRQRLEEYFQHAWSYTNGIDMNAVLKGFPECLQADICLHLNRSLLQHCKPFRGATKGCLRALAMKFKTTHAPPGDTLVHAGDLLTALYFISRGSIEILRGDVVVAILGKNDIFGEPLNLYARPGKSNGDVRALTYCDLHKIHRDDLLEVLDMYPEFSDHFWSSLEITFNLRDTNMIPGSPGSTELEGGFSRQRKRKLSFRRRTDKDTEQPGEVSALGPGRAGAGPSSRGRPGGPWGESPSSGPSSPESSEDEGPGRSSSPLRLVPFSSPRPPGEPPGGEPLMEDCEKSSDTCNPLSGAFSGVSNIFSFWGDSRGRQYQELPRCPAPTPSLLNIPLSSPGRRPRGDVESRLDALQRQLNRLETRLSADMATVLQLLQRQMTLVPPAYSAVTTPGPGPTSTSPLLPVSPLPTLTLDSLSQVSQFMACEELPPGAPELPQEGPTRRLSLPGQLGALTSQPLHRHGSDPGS
row,SMILES,"hERG current change (%, negative = inhibition) at 10uM [%]"
1,Cc1ccc(C(=O)N/C(=C/c2ccc(F)cc2)C(=O)NCc2ccncc2)cc1,-72.8
2,COc1ccc(CCNC(=O)C2CCN(S(=O)(=O)c3cccc4cccnc34)CC2)cc1OC,12.1
3,COc1ccc(CCNC(=S)N2CCN(S(=O)(=O)c3ccccc3F)CC2)cc1,-3.68
4,O=C1c2oc3ccccc3c(=O)c2C(c2cccc(Br)c2)N1Cc1ccco1 (centres unmarked),-8.64
5,COc1cccc(C(=O)NNC(=O)c2ccc3ccccc3c2O)c1,7.66
6,CCN1CCN(c2ccc(S(=O)(=O)N3CCCCC3)cc2NC(=O)c2cccc(Cl)c2)CC1,-34.6
7,O=C(c1ccc(S(=O)(=O)N2CCOCC2)cc1)N(Cc1ccco1)Cc1cccs1,-44.5
8,CCn1c(SCc2nc3ccccc3[nH]2)nnc1-c1ccc(OC)cc1,-1.72
9,Cc1cc(C)c2cc(C(=O)N3CCC(C(=O)c4ccc(F)cc4)CC3)[nH]c2c1,2.63
10,N#Cc1ccc(CSc2nnc(-c3cccs3)n2-c2ccccc2)cc1,-72.7
11,CC(NC(=O)C1CCCN(C(=O)c2ccc(Cl)cc2)C1)c1cccc(C(F)(F)F)c1 (centres unmarked),-51.2
12,COc1cccc(OCC(O)CN2CCc3ccccc3C2)c1.Cl (centres unmarked),-71.1
13,O=C(O)[C@H]1CCCC[C@H]1C(=O)Nc1ccc(Nc2ccccc2)cc1,4.15
14,CC(C)n1nc(C(=O)NNC(=O)c2ccncc2)c2ccccc2c1=O,3.56
15,COCC(=O)Nc1sc2c(c1C(=O)OC)CCCC2,-11.7
16,Nc1c(C(=O)NCCN2CCOCC2)c2nc3ccccc3nc2n1-c1cccc(F)c1,-33.2
17,Cc1ccc(S(=O)(=O)N(C)CCCC(=O)Nc2cccc3ccccc23)cc1,-28.1
18,CCCCc1cc(=O)oc2cc(C)cc(OCC(=O)Nc3ccccn3)c12,28.6
19,Cc1nnc(Nc2ccc(Cl)cc2)n(N)c1=O,8.16
20,Cc1ccc(CN2CCN(/N=C/c3ccc(Cl)c([N+](=O)[O-])c3)CC2)cc1,-4.43
21,CC(=O)Nc1ccc(S(=O)(=O)NCC(=O)OCC(=O)N2CCCc3ccccc32)cc1,4.4

row,SMILES,"hERG current change (%, negative = inhibition) at 10uM [%]"
1,O=C(O)CCCC(=O)Nc1nc2n(n1)C(c1ccc(F)cc1)CC(c1ccc(Cl)cc1)N2 (centres unmarked),-0.46
2,CCN1C(=NCCOC)N[C@@H](CCc2ccccc2)[C@H](C(=O)OC)[C@H]1C,-1.21
3,CCOC(=O)c1sc(=S)n(-c2ccc(Cl)cc2)c1C,-37.4
4,CCCCN(CC)CCNC(=O)CN1C(=O)COc2ccc(S(=O)(=O)N3CCCC3)cc21,-3.34
5,Cc1ccc(NC(=O)CSc2nnc(-c3ccoc3C)n2CCCN(C)C)cc1Cl,-69.3
6,c1ccc(Cc2noc(CN3CCN(CCOc4ccccc4)CC3)n2)cc1,-40.9
7,CN(Cc1ccccc1)C(=O)c1ccc(NC(=O)Cc2cccc(NC(=O)C3CCN(C(=O)C4CCCCC4)CC3)c2)cc1,8.47
8,CCOC(=O)N1CCN(Cc2nc(N)nc(Nc3ccccc3C)n2)CC1,-14.9
9,Cc1cccn2c(Nc3ccccc3)c(-c3ccccn3)nc12,1.81
10,Clc1ccc(-c2nc(Cc3ccccc3)no2)cc1,11.9
11,Cc1ccc(C(C)C)c(OCC(=O)NCC(c2cccs2)N2CCOCC2)c1 (centres unmarked),-48.1
12,COc1cc(NS(=O)(=O)c2cc3c(cc2C)NC(=O)CO3)cc(OC)c1,-62.2
13,CC(=O)N1N=C(c2ccc(NS(C)(=O)=O)cc2)CC1c1ccc2nccnc2c1 (centres unmarked),-63.2
14,Cc1nc2ccccn2c1-c1csc(NCc2ccco2)n1,-74.6
15,COc1ccc2c(c1)C=C(CN1CCN(Cc3ccccc3C)C(CCO)C1)CO2 (centres unmarked),-25.6
16,COc1ccc(/C=N/NC(=O)c2ccncc2)cc1Cn1nc([N+](=O)[O-])c(Br)c1C,-49.4
17,CC(=O)Nc1ccc(C(=O)N/N=C/c2ccncc2)cc1,0.536
18,Cc1sc2nc(CN3CCOCC3)nc(N3CCC(C(N)=O)CC3)c2c1C,5.73
19,CS(=O)(=O)Nc1cccc(C2=NN(C(=O)c3cccc([N+](=O)[O-])c3)C(c3cccs3)C2)c1 (centres unmarked),-13.4
20,Cc1ccc(S(=O)(=O)N2CCN(Cc3csc(C)n3)CC2)cc1,6.87
